Screening results (PubChem BioAssay)
An excerpt weighted towards active compounds, which were near 2% of everything screened.
GC-A act = GC-A (human) enzyme activation | P16066 | HEK293 GC-A cells, cGMP TR-FRET, EC30 ANP; 0% at EC30 ANP, 100% saturating ANP | activation, % at 10 µM | hit rate 0.14% among 370,000; in the data active means activation above about 40%
Target sequence (P16066 whole entry, looked up): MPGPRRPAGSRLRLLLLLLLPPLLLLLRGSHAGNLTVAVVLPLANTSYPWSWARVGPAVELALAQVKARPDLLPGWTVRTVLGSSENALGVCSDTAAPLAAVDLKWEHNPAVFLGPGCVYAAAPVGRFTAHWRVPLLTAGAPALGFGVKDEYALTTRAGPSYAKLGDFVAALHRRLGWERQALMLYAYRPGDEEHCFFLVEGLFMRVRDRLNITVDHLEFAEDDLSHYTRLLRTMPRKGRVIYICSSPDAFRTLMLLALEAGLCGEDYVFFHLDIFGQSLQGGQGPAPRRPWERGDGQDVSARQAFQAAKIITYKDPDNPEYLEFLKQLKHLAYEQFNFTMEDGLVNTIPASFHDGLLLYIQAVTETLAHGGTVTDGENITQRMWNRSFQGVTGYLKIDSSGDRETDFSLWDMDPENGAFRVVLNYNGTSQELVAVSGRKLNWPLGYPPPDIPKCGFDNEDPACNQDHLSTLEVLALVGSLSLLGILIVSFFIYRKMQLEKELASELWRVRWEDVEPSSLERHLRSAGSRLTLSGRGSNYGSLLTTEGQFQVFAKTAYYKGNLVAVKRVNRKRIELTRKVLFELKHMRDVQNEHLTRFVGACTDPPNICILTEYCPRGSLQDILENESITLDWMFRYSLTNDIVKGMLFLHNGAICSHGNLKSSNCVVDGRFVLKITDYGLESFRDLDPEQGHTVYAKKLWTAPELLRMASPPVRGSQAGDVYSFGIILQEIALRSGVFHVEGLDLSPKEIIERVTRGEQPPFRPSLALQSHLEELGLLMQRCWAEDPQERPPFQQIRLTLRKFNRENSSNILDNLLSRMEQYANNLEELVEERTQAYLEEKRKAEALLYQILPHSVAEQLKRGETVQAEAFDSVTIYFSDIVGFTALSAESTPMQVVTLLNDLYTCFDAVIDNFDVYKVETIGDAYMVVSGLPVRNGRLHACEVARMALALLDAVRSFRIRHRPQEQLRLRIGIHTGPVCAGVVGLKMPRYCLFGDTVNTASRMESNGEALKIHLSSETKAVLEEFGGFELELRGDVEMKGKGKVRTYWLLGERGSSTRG
FAS TE block = inhibitors of human fatty acid synthase thioesterase domain; hit rate 0.67% among 360,000; recombinant FAS-TE, OMFH fluorogenic substrate, fluorescence endpoint; P49327; inhibition, % at 15 µM;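 active means compounds whose normalised, plate-corrected inhibition of enzyme fluorescence in the single-dose primary screen is 50% or more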;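 further: 0% = DMSO with enzyme and 100% = substrate without enzyme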
ADAM17 inh = ADAM17 inhibition, QFRET primary screen; P78536; recombinant ADAM17, EDANS/DABCYL FRET peptide cleavage; inhibition, % at 6.95 µM; hit rate 0.83% among 370,000;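 active means inhibition above the mean of compounds lying between control limits plus 3 SD, set per campaign, cut at about 8.5% in these data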;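 further: 0% = DMSO-only wells as the low control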
ADAM10 inh = ADAM10 inhibition, QFRET primary screen; O14672; recombinant ADAM10, EDANS/DABCYL FRET peptide cleavage, 3 h; inhibition, % at 7 µM; hit rate 0.62% among 370,000; AID 720582;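 active means inhibition above a per-campaign cutoff equal to the mean of compounds falling between control-based bounds plus 3 SD, cut at about 20% in these data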;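 further: 0% = DMSO wells while the 100% control is not disclosed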
NPR2 activator = GC-B (human) receptor activation; activation, % at 10 µM; P20594; AID 1920062; hit rate 0.11% among 370,000; HEK293-GC-B cells, CNP EC30, cGMP TR-FRET; 0% at EC30 CNP, 100% saturating CNP;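 active means activation at 10 µM reaching about 35% in either raw or pattern-adjusted values, limit read from the data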
An asterisk follows results filed as active; i = inactive; nt = no result shown.

SMILES | GC-A act | FAS TE block | ADAM17 inh | ADAM10 inh | NPR2 activator
O=C1C(Cc2ccccc2)Nc2ncnc(N3CCc4ccccc4C3)c2N1Cc1ccc(Cl)cc1 (centres undefined) | nt | 55.4* | nt | nt | nt
O=C1[C@H]2[C@@H](c3ccc(Cl)cc3)N3C(=O)N(c4cccc(Cl)c4)C(=O)[C@@]3(Cc3ccccc3)[C@H]2C(=O)N1C1CCCCC1 | -5.6 | 93.6* | 0.2 | -1.0 | -4.2
CC(=O)N1Cc2ccccc2CC1C(=O)N1CCN(c2ccccc2)CC1 (centres undefined) | 0.7 | -6.0 | -2.9 | -3.4 | 78.0*
Cc1ccc(Cn2cc(CN3[C@@H](CC(C)C)COc4cc(Br)ccc4S3(=O)=O)nn2)cc1 | 3.3 | nt | -1.3 | -13.8 | 5.6
C[C@H]1[C@H](N(Cc2ccccc2)Cc2ccccc2)CC[C@@]23CCCN2C(=O)CCC[C@@H]13 | -1.9 | nt | 0.1 | 4.2 | -3.1
C=CCn1c(COc2ccc(C)cc2)nnc1SCC(=O)c1ccc(-c2ccccc2)cc1 | -3.6 | nt | -0.2 | 7.8 | -1.5
CC(C)(C)c1ccc(S(=O)(=O)NCC(=O)N2CCN(c3ncccn3)CC2)cc1 | 3.1 | nt | -1.4 | -0.7 | 0.8
CCN1C(=S)N[C@@H](c2ccccc2)C(C(=O)OC)=C1C | 34.6 | -7.2 | -0.9 | -1.3 | 45.9*
CCCNC(=O)N1C2=NC(C(=O)OC)=C(C(=O)OC)[C@@H]3N(Cc4ccccc4)c4ccccc4[C@]23C[C@H]1CO | -3.4 | 80.4* | -2.8 | -4.8 | 2.3
Cn1c(=S)c2[nH]c(SCCC(C)(C)C)nc2n(C)c1=O | 44.1* | -1.3 | -7.9 | -21.8 | 50.2*
O=C(Nc1cc(Sc2ccccn2)cc([N+](=O)[O-])c1)c1cccc(F)c1 | -4.4 | 39.0 | 11.3* | 15.9 | -1.6
CCN1CCN(C(=O)c2cc3cc([N+](=O)[O-])ccc3oc2=O)CC1 | 5.3 | 1.9 | -8.4 | 2.4 | 1.0
N#CCC[C@@H]1CC[C@]2(CCCN(C(=O)c3ccc4ccccc4n3)C2)O1 | -0.6 | nt | -0.4 | 1.2 | -2.6
O=C1OCCC1Sc1nc(-c2ccccc2)cs1 (centres undefined) | 72.5* | -2.0 | -0.2 | 1.1 | 11.6
COC(=O)[C@]12C[C@H](CC(=O)NCc3ccc(OC)c(OC)c3)C(=O)N(Cc3cccc4ccccc34)C1=C[C@H](C(C)C)O[C@@H]2C1CC1 | -2.2 | nt | 3.3 | 6.3 | 0.5
CC1(c2ccccc2)CC(C)(C)N2C(=O)C3(C(C#N)=C(N)Oc4cc(O)ccc43)c3cccc1c32 (centres undefined) | 1.5 | 52.4* | 2.2 | 7.3 | -2.2
CNS(=O)(=O)c1ccc(C)c(S(=O)(=O)NC)c1 | -1.2 | -9.9 | 2.3 | 5.9 | 10.3
COc1ccc(S(=O)(=O)N2CCCCCC2)cc1NC(=O)CN(C)Cc1ccc2c(c1)OCO2 | 41.2* | 31.9 | 3.3 | 9.0 | 61.0*
O=C1[C@H]2[C@@H](c3ccc(F)cc3)N3C(=O)N(c4ccc(Br)cc4)C(=O)[C@@]3(Cc3ccc(Cl)cc3)[C@H]2C(=O)N1C1CCCCC1 | -3.6 | 93.5* | 1.4 | 8.4 | 4.3
Cc1ccc(OCCOC(=O)c2sc(=S)n(C)c2C)cc1 | 1.1 | 58.5* | 1.9 | 2.6 | -4.5
CN(C)C=Nc1ncc2c3ccccc3n(Cc3ccccc3)c2c1C#N | 45.7* | 20.4 | -9.4 | -36.6 | 35.4*
CCOC(=O)c1cc(-c2ccc(F)cc2)nc2c1c(=O)[nH]c(=O)n2Cc1ccccc1 | 37.2 | -6.9 | -3.7 | -9.7 | 43.1*
Cc1ccc(NS(=O)(=O)c2cc3c(cc2Cl)NC(=O)CO3)cc1C | -8.0 | nt | 1.8 | 4.8 | -9.7
COc1cc(OC)c(OC)cc1/C=C1\CC(C)C/C(=C\c2cc(OC)c(OC)cc2OC)C1=O (centres undefined) | 49.4* | 22.4 | -32.5 | -122.9 | 7.0
CCCC(=O)OC12CCCN(C1)/C(=C/c1ccc(OC)cc1)C2 (centres undefined) | 2.0 | nt | 0.1 | 0.0 | -6.1
COC1=C[C@H](C(=O)N[C@H]2CCCC[C@@H]2NC(C)=O)[C@@]2(C)Cc3ccccc3[C@H]2CC1=O | 4.0 | nt | -2.4 | -6.5 | -2.0
COc1ccc(C)cc1S(=O)(=O)N(CC(=O)N1CCOCC1)Cc1ccccc1 | -5.9 | -3.1 | -3.3 | 1.3 | -1.9
